From PubChem BioAssay (NCATS)
Inconclusive results are not listed. Where a call stands in place of a potency, no number is given. Activity calls are given as the source filed them. Calls follow the shape of the dose curve; as a rule, active = well fitted inhibition curve with a large enough effect; inconclusive = small, poorly fitted or top-dose-only effect; inactive = flat fitted curve, though single readings scatter. Positions of bridges follow the written chain, without caps; N, C: chain ends. Non-standard residues stand in square brackets, D forms with d. Residues, ends and D or L forms follow the SMILES beside them. ξ: configuration not given here. *: point of attachment. Octanoyl(6-Me) = CCC(C)CCCCC(=O)*; ξThr(3R) = C[C@@H](O)C(N)C(=O)O; dDab = NCC[C@@H](N)C(=O)O; Dab = NCC[C@H](N)C(=O)O

These molecules were tested on Zika virus NS2B-NS3 protease (assay: Primary screen GU AMC qHTS for Zika virus inhibitors (AID 1347154; also: nearly all actives have a fitted effect of over 70% in size)). Details: Zika NS2B-NS3 unlinked protease, AMC fluorogenic substrate; series mostly up to 54.1 µM.
Outline: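 Unlinked Zika NS2B hydrophilic domain/NS3 protease domain noncovalent complex (25 nM final) in 10 mM Tris-HCl pH 8.0, 0.01% Tween 20, with AMC peptide substrate. Fluorescence (ex 340, em 450 nm) change over 15 min, room temperature; percent inhibition fitted to 4-parameter Hill equation.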
For `C[C@@H]1C(=O)O[C@H]2CC34[C@H]5C[C@@H](C(C)(C)C)C36[C@H](OC(=O)[C@@H]6O)O[C@@]4(C(=O)O5)[C@]21O` (stereo not given in full), the Potency was “inactive”. With `Oc1ccc(-c2ccc(-c3cc(Nc4cccc(CNC5CC5)c4)n[nH]3)cc2)c(O)c1` the Potency was “inactive”. With `CC1(C)O[C@@H]2C[C@H]3[C@@H]4CCC5=CC(=O)C=C[C@]5(C)[C@@H]4[C@@H](O)C[C@]3(C)[C@]2(C(=O)CO)O1` the Potency was “inactive”. For `NC(=O)N1CCC(CC(=O)N2CCC([C@H]3c4ncc(Br)cc4CCc4cc(Cl)cc(Br)c43)CC2)CC1`, the Potency was “inactive”. In the case of `Cn1cc(-c2cnn3c(N)c(Br)c([C@H]4CCCNC4)nc23)cn1`, the Potency is reported as “inactive”. In the case of `CCc1c(O)cc(O)c(C(=O)c2ccc(OCCN3CCOCC3)c(OC)c2)c1CC(=O)N(CCOC)CCOC`, the Potency is reported as “inactive”. For `COc1cc(OC)cc(-c2ccc3ncc4ccc(=O)n(-c5ccc(N6CCNCC6)c(C(F)(F)F)c5)c4c3c2)c1`, the Potency was “inactive”. `COc1cc([C@@H]2c3cc4c(cc3[C@@H](O[C@@H]3O[C@@H]5CO[C@@H](c6cccs6)O[C@@H]5[C@H](O)[C@@H]3O)[C@H]3COC(=O)[C@H]23)OCO4)cc(OC)c1O` was tested, and the Potency was “inactive”. For `CC(C)N(CC[C@H](c1ccccc1)c1cc(CO)ccc1O)C(C)C`, the Potency was “inactive”. In the case of `CCOC(=O)N1CCN([N+]([O-])=NOc2ccc([N+](=O)[O-])cc2C#N)CC1`, the Potency is reported as “inactive”. For `C[C@@H](Oc1ccc2[nH]nc(C=Cc3cnn(CCO)c3)c2c1)c1c(Cl)cncc1Cl`, the Potency was “inactive”. In the case of `COc1ccc(C=Cc2cc(OC)c(OC)c(OC)c2)cc1NC(=O)[C@H](N)CO`, the Potency is reported as “inactive”. With `CCOC(=O)C=C[C@H](C[C@@H]1CCNC1=O)NC(=O)[C@@H](CC(=O)[C@@H](NC(=O)c1cc(C)on1)C(C)C)Cc1ccc(F)cc1` the Potency was “inactive”. With `C[C@]12CC[C@@H]3c4ccc(O)cc4CC[C@H]3[C@H]1CC[C@H]2O` the Potency was “inactive”. In the case of `CCC(C)CCCCC(=O)N[C@@H](CCN)C(=O)NC(C(=O)N[C@H](CCN)C(=O)N[C@@H]1CCNC(=O)C([C@@H](C)O)NC(=O)[C@@H](CCN)NC(=O)[C@@H](CCN)NC(=O)[C@@H](CC(C)C)NC(=O)[C@H](Cc2ccccc2)NC(=O)[C@H](CCN)NC1=O)[C@@H](C)O` (stereo partly drawn) ({Octanoyl(6-Me)}-[Dab][ξThr(3R)][dDab][dDab][Dab]F[dL][dDab][dDab][ξThr(3R)]; lactam 4-C), the Potency is reported as “inactive”. With `CC[C@H]1OC(=O)[C@H](C)[C@@H](O[C@H]2C[C@@](C)(OC)[C@@H](O)[C@H](C)O2)[C@H](C)[C@@H](O[C@@H]2O[C@@H](C)C[C@H](N(C)C)[C@@H]2O)[C@](C)(O)C[C@@H](C)C(=O)[C@H](C)[C@@H](O)[C@]1(C)O` the Potency was “inactive”. `CC(C)N1[N]C(=C2C=c3cc(O)ccc3=N2)c2c(N)ncnc21` was tested, and the Potency was “inactive”. With `COc1cc(N2CCC(C(N)=O)CC2)ccc1Nc1nc(N)c(Cl)c(Nc2ccccc2S(=O)(=O)C(C)C)n1` the Potency was “inactive”. For `C[C@@H]1[C@H](C)CC[C@]2(C(=O)O)CC[C@]3(C)C(=CC[C@@H]4[C@@]5(C)C[C@@H](O)[C@H](O)[C@@](C)(CO)[C@H]5CC[C@]43C)[C@@H]12`, the Potency was “inactive”. For `NS(=O)(=O)OC[C@@H]1C[C@@H](n2ccc3c(N[C@H]4CCc5ccccc54)ncnc32)C[C@H]1O`, the Potency was “inactive”. In the case of `c1cc(CN2CCCNCCNCCCNCC2)ccc1CN1CCCNCCNCCCNCC1`, the Potency is reported as “inactive”. In the case of `N#Cc1ccc(COC[C@H]2O[C@@H](n3c(NCc4ccc(Cl)c(Cl)c4)nc4c(N)ncnc43)[C@@H](O)[C@@H]2O)cc1`, the Potency is reported as “inactive”. `CN1C(C(=O)Nc2ccccn2)=C(O)c2sc(Cl)cc2S1(=O)=O` was tested, and the Potency was “inactive”. With `C[C@H](CCC(=O)O)[C@H]1CCC2C3C[C@H](O)[C@@H]4C[C@H](O)CC[C@]4(C)C3CC[C@@]21C` (stereo not given in full) the Potency was “inactive”. In the case of `Cc1ccc(O)c(C(CCN(C(C)C)C(C)C)c2ccccc2)c1` (stereo not given), the Potency is reported as “inactive”. In the case of `NC(=O)c1ncn([C@@H]2O[C@H](CO)[C@@H](O)[C@@H]2O)c1N`, the Potency is reported as “inactive”. With `NC[C@H]1O[C@H](O[C@H]2[C@@H](O)[C@@H](O[C@H]3O[C@H](CO)[C@@H](O)[C@H](N)[C@@H]3O)[C@H](N)C[C@@H]2N)[C@H](N)C[C@H]1O` the Potency was “inactive”. In the case of `OC[C@@H](O)[C@@H](O)[C@H](O)[C@@H](O)CO`, the Potency is reported as “inactive”. With `COc1cc2ncnc(Nc3cccc(Br)c3)c2cc1OC` the Potency was “inactive”. `N#Cc1cc(NC(=O)Nc2nnc(-c3ccncc3)s2)ccc1-c1cn[nH]c1` was tested, and the Potency was “inactive”. For `COc1cccc2c1C(=O)c1c(O)c3c(c(O)c1C2=O)C[C@@](O)(C(C)=O)C[C@H]3O[C@H]1C[C@H](N)[C@H](O)[C@H](C)O1`, the Potency was “inactive”. `c1coc(CNc2ncnc3nc[nH]c23)c1` was tested, and the Potency was “inactive”. `NC1=N[C@H]2[C@H](CS[C@H]2CCCCC(=O)O)N1` was tested, and the Potency was “inactive”. For `C=CCNC1=C2C[C@@H](C)C[C@H](OC)[C@@H](O)[C@@H](C)C=C(C)[C@H](OC(N)=O)[C@@H](OC)C=CC=C(C)C(=O)NC(=CC1=O)C2=O`, the Potency was “inactive”. For `Cn1cc(C2=C(c3c4n(c5ccccc35)CCC(CN)C4)C(=O)NC2=O)c2ccccc21` (stereo not given), the Potency was “inactive”.
